Our source for the growth values is PubChem BioAssay (NCI).

The panel holds about 83,000 compounds, 20% with a hit somewhere; the sample as a whole holds those more often.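 In brief: 96-well plates, 48 h treatment, single concentration, percent growth endpoint.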 Values without a mark were called inactive. Calls of active or inactive are those of the source. Rule for the calls: active = growth percent below 10; inactive = the rest.

Assay in all cases: NCI-60 one-dose screen, 48 h (100 = growth as untreated, 0 = no growth, -100 = all killed)
The subject of one assay is T-47D breast. As to conditions: 10 µM.
A further assay deals with BT-549 breast. Conditions: 10 µM unless noted.
A further assay relates to MDA-MB-435 melanoma. As to conditions: 10 µM unless noted.
The next assay concerns SW-620 colon. As to conditions: 10 µM unless noted.
The next assay relates to MCF7 breast. As to conditions: 10 µM unless noted.
The subject of a further assay is HCT-116 colon. As to conditions: 10 µM unless noted.
A further assay concerns HCC-2998 colon. Conditions: 10 µM unless noted.
The next assay has as its system KM12 colon. Conditions: 10 µM unless noted.

On to `CCOC(=O)c1c(Cl)c2c(n1Cc1cc(OC)cc(OC)c1)-c1oncc1CCC2`, for which the growth in the assay with T-47D breast was 51.7%; in the assay on BT-549 breast it was 69.9%; in the assay with MDA-MB-435 melanoma, -53% (active); with SW-620 colon, 16.8%; in the assay with MCF7 breast, 10.7%; in the assay on HCT-116 colon, 23.9%. Besides, the growth is 55% in the assay on HCC-2998 colon and 29.6% with KM12 colon.

On to `COc1cc(CNCCN2C(=O)c3ccc4c5c(ccc(c35)C2=O)C(=O)N(CCNCc2cc(OC)c(OC)c(OC)c2)C4=O)cc(OC)c1OC`, for which the growth in the assay with T-47D breast was -56.2% (active); in the assay on BT-549 breast, -93.8% (active); in the assay on MDA-MB-435 melanoma it was -63.4% (active); with SW-620 colon it was -87.3% (active); in the assay with MCF7 breast, -59.4% (active); in the assay with HCT-116 colon it was -99.7% (active). In addition, the growth was -100% (active) in the assay on HCC-2998 colon and -92.5% (active) with KM12 colon.

Turning to `C=CCCCCCCCCC(=O)[O-].C=CCCCCCCCCC(=O)[O-].[Zn+2]`, the growth in the assay with T-47D breast was 112%.

Regarding `COc1ccc(/C=C2\CN(Cc3cn(CCCNc4ccnc5cc(Cl)ccc45)nn3)C/C(=C\c3ccc(OC)c(OC)c3)C2=O)cc1OC`, the growth in the assay on T-47D breast is 49.5%; with BT-549 breast, -56.1% (active); in the assay on MDA-MB-435 melanoma, -28.9% (active); in the assay on SW-620 colon, -16.7% (active); in the assay with MCF7 breast, 36.9%; with HCT-116 colon it was -64.6% (active). The growth was -87% (active) in the assay with HCC-2998 colon and -64% (active) in the assay on KM12 colon.

Consider `COc1cc(C(=O)/C=C/c2c(-c3cccs3)nc3sccn23)cc(OC)c1OC`, for which the growth with T-47D breast was -1.93% (active); in the assay with BT-549 breast it was 5.79% (active); in the assay with MDA-MB-435 melanoma, 2.16% (active); in the assay with SW-620 colon, 8.66% (active); with MCF7 breast it was 11%; in the assay on HCT-116 colon, -14.3% (active). The results for the growth in the assay on HCC-2998 colon and in the assay on KM12 colon were -11.9% (active) and -27.2% (active), respectively.

With `COc1ncc(F)c(OC)n1`, the growth is 104% with T-47D breast; 108% with BT-549 breast; 106% in the assay with MDA-MB-435 melanoma; 107% in the assay with SW-620 colon; 96.6% in the assay with MCF7 breast; 101% with HCT-116 colon. The growth with HCC-2998 colon is 110%; with KM12 colon, 105%.

With `Clc1ccc(Nc2nc(Nc3ccccc3)nc(Nc3ccc(-c4cc(-c5ccc(Cl)cc5)on4)cc3)n2)cc1`, the growth in the assay on T-47D breast is 71.7%; with BT-549 breast it was 59.1%; in the assay on MDA-MB-435 melanoma, 11.1%; in the assay with SW-620 colon, 38.7%; with MCF7 breast, 50%; in the assay with HCT-116 colon it was 27.4%. In addition, the growth in the assay with HCC-2998 colon is 56.4%; in the assay with KM12 colon it was 56.9%.

As to `O=c1c2cc(F)ccc2oc2c(NCCNCCO)nc3ccccc3c12`, the growth with T-47D breast was 84.8%; in the assay on BT-549 breast, 79.8%; in the assay on MDA-MB-435 melanoma it was 48.5%; in the assay on SW-620 colon it was 21.4%; in the assay on MCF7 breast, 31.4%; in the assay on HCT-116 colon it was 17.2%. The growth with HCC-2998 colon is 56.5%; in the assay with KM12 colon it was 31.8%.

Turning to `O=C1c2ccccc2C(=O)c2c(Nc3ccc(CCO)cc3)ccc(O)c21`, the growth is 33.2% in the assay on T-47D breast; 53.3% in the assay with BT-549 breast; 88.4% with MDA-MB-435 melanoma; 65.8% in the assay with SW-620 colon; 33.7% in the assay with MCF7 breast; 68.6% with HCT-116 colon. The growth with HCC-2998 colon is 66.8%; in the assay on KM12 colon, 76.2%.

Turning to `O=C(Nc1ccc(Cl)c(Cl)c1)NC(CO)(CO)CO`, the growth was 96% in the assay on T-47D breast; 93.8% in the assay on BT-549 breast; 95.8% with MDA-MB-435 melanoma; 101% in the assay on SW-620 colon; 97.4% in the assay with MCF7 breast; 101% with HCT-116 colon. For the same compound, the growth in the assay with HCC-2998 colon was 102%; with KM12 colon it was 97.7%.

Consider `Cc1ccc(C(=O)O[C@H](C(=O)O)[C@H](OC(=O)c2ccc(C)cc2)C(=O)O)cc1`, for which the growth in the assay on T-47D breast is 93.6%.

With `Cc1oc2c(c1C(=O)N1CC[C@@H](N)C1)C(=O)c1c(c(O)c3ccccc3c1O)C2=O`, the growth was 61.8% in the assay with T-47D breast; 79% in the assay on BT-549 breast; 40.3% in the assay with MDA-MB-435 melanoma; 3.53% (active) in the assay on SW-620 colon; -1.04% (active) in the assay on MCF7 breast; 5.14% (active) in the assay on HCT-116 colon. Also, the figures for the growth with HCC-2998 colon and in the assay on KM12 colon were 12.3% and 15.7%, respectively.

As to `COC(=O)c1c2c(c(C)[n+]([O-])c1C)C(=O)C=C(NCc1cccc(OC)c1)C2=O`, the growth was -43.9% (active) in the assay on T-47D breast; -95% (active) in the assay with BT-549 breast; -94.7% (active) with MDA-MB-435 melanoma; -41.2% (active) with SW-620 colon; -65.4% (active) in the assay with MCF7 breast; -60.1% (active) in the assay on HCT-116 colon. In addition, the growth is -64.7% (active) in the assay on HCC-2998 colon and -21.1% (active) in the assay with KM12 colon.

On to `COc1ccc(CSc2nc3cc(OC)c(OC)cc3c(=O)n2-c2ccc(Cl)cc2)cc1`, for which the growth was 95.4% with T-47D breast; 100% with BT-549 breast; 98% in the assay with MDA-MB-435 melanoma; 99.2% in the assay on SW-620 colon; 101% in the assay on MCF7 breast; 98.4% in the assay on HCT-116 colon. For the same compound, the figures for the growth with HCC-2998 colon and in the assay with KM12 colon were 108% and 102%, respectively.

For the compound `COc1nc2c(cc1S(=O)(=O)c1ccccc1)CCc1c-2cnn1-c1cccc(Cl)c1`, the growth with T-47D breast is 59.6%; with BT-549 breast it was 80.8%; in the assay with MDA-MB-435 melanoma, 63%; with SW-620 colon, 93.7%; in the assay on MCF7 breast it was 87.5%; in the assay with HCT-116 colon, 62.9%. Further, the growth in the assay on HCC-2998 colon is 101%; in the assay with KM12 colon it was 85.4%.

On to `Cc1ccc(C2SCC(=O)N2NC(=O)c2[nH]c3ccc(F)cc3c2-c2ccccc2)cc1` (configuration not stated), for which the growth is 91.3% in the assay on T-47D breast; 93.2% in the assay with BT-549 breast; 96.3% in the assay with MDA-MB-435 melanoma; 102% with SW-620 colon; 93.1% in the assay with MCF7 breast; 80.1% in the assay on HCT-116 colon. Moreover, the growth with HCC-2998 colon is 70.2%; with KM12 colon it was 96.1%.

Regarding `Cn1c(=O)c(S(=O)(=O)c2ccccc2)cc2ccc3c(cnn3-c3ccc(Cl)cc3)c21`, the growth with T-47D breast is 50.5%; in the assay on BT-549 breast, 66.1%; in the assay with MDA-MB-435 melanoma, 80.8%; in the assay on SW-620 colon it was 90.5%; with MCF7 breast it was 99.8%; in the assay on HCT-116 colon, 63.5%. The growth in the assay with HCC-2998 colon was 93.4%; in the assay with KM12 colon, 89.3%.
